PrP UTR inh: inhibition of PrP 5' UTR reporter expression; cell-based PrP 5' UTR mRNA reporter, plate reader; inhibition, % (test concentration not listed); hit rate 0.35% among 340,000; AID 488862, 2010; in the data active means inhibition above about 52%
PrPC TRFRET: inhibitors of human cell surface prion protein PrPC, primary screen, cell-based, TR-FRET; hit rate 0.43% among 370,000; inhibition, % at 13.8 µM; AID 720596, 2013; Major prion protein (Homo sapiens), P04156; TR-FRET read-out; in the data active means inhibition above about 24%
RecA intein inh: Mtb RecA intein splicing inhibitors, primary screen, biochemical, fluorescence, HTS | AID 2221, 2009 | inhibition, % (test concentration not listed) | Protein RecA (Mycobacterium tuberculosis (strain ATCC 25618 / H37Rv)), P9WHJ3 | hit rate 0.75% among 290,000 | cell-free RecA intein splicing; in the data active means inhibition above about 30%
Target sequence (P9WHJ3 whole entry, looked up): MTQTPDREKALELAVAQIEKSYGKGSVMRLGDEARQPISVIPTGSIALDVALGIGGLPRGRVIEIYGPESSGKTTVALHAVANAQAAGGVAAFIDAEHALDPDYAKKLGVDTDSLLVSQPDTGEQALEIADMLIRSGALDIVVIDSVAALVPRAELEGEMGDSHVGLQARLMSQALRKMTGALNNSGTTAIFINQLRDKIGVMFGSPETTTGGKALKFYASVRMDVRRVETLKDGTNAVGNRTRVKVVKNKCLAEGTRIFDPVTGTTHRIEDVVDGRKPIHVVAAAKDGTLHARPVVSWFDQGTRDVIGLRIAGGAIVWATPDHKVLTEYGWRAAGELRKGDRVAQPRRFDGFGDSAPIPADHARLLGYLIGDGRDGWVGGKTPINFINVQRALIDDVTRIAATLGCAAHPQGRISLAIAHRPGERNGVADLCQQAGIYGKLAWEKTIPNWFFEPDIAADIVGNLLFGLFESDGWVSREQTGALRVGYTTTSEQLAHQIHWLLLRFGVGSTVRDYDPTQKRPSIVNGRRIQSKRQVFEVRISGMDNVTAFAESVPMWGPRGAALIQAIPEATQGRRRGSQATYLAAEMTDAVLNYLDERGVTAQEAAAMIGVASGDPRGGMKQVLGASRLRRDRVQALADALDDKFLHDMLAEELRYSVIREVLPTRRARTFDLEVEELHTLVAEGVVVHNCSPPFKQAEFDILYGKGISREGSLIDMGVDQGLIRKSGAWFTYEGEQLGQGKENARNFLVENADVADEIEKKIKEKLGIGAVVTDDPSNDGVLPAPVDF
BJeLR viability: MLPCN primary cell-based screen for lethality selective to Ras in HRASV12 cells; BJeLR (HRASV12) viability, CellTiter-Glo ATP luminescence, 48 h; inhibition, % (no concentration beside the values); hit rate 0.17% among 300,000; AID 1554, 2009; in the data active means inhibition above about 50%
Mtb hypoxia rep: PubChem AID 1159583; M. tuberculosis hypoxia-regulated fluorescent reporter, fluorescence; fluorescence inhibition, % (no concentration beside the values); hit rate 0.1% among 300,000; in the data active means fluorescence inhibition mostly above about 23%, no sharp cut-off; inactive means mostly below about 17%
SARS 3CLpro inh: SARS-CoV 3CLpro protease inhibitors, primary screen, biochemical, quenched FRET | Replicase polyprotein 1ab (Severe acute respiratory syndrome coronavirus), P0C6X7 | recombinant SARS-CoV 3CLpro, quenched FRET peptide cleavage | inhibition, % at 6 µM | hit rate 0.14% among 290,000; in the data active means inhibition above about 12%
GFP chromophore: counter-screen: blocks GFP chromophore formation, dose response, counter-screen, biochemical, fluorescence, homogeneous; shares compounds with RecA intein inh; cell-free GFP chromophore formation; EC50, µM; hit rate 83% among 2,100; AID 434968, 2010; call rule not given here
Numbers stand for hits. This is a sample that favours compounds with a hit; in the whole collection about 1.4% have one here.

What do the screens show for `Cc1noc2ncnc(Sc3ccccc3Cl)c12`?
PrP UTR inh: inactive; PrPC TRFRET: inactive; RecA intein inh: 45; BJeLR viability: inactive; SARS 3CLpro inh: inactive; GFP chromophore: 38

What do the screens show for `N#CCCn1[nH]c(-c2ccccc2)cc1=O`?
PrP UTR inh: inactive; PrPC TRFRET: inactive; RecA intein inh: 97.1; BJeLR viability: inactive; Mtb hypoxia rep: inactive; SARS 3CLpro inh: inactive; GFP chromophore: 5.08

What do the screens show for `CC(C)(C)OC(=O)C(Cc1ccccc1)NC(=O)c1nc[nH]c1C(=O)NC(Cc1ccccc1)C(=O)OC(C)(C)C` (stereo not given)?
Mtb hypoxia rep: inactive

What do the screens show for `Cc1cc(=O)n(-c2ccccc2Cl)[nH]1`?
PrP UTR inh: inactive; PrPC TRFRET: inactive; RecA intein inh: 87; BJeLR viability: inactive; Mtb hypoxia rep: inactive; SARS 3CLpro inh: inactive; GFP chromophore: 18

What do the screens show for `C=C(C)C(=O)N1CC2(CC(c3cccc(NC(=O)C(C)=CC)c3)=NO2)CC1C(N)=O` (stereo not given)?
Mtb hypoxia rep: inactive

How did C/C(CC(=O)Nc1ccccn1)=N\NC(=O)c1cccc(C)c1 do in these assays?
PrP UTR inh: inactive; PrPC TRFRET: inactive; RecA intein inh: 41; BJeLR viability: inactive; SARS 3CLpro inh: inactive; GFP chromophore: 37

Results for O=C(CCl)c1cc2c3c(c1)CC(=O)N3CCC2 ?
PrP UTR inh: inactive; PrPC TRFRET: inactive; RecA intein inh: 44; BJeLR viability: inactive; SARS 3CLpro inh: inactive; GFP chromophore: 39

How did Cc1ccc(C=NNc2cn[nH]c(=O)n2)o1 do in these assays?
Mtb hypoxia rep: inactive

What do the screens show for `CCOC(=O)Cc1[nH]nc2c1C(c1ccoc1)C(C#N)=C(N)O2` (stereo not given)?
PrP UTR inh: inactive; PrPC TRFRET: inactive; RecA intein inh: 65.1; BJeLR viability: inactive; Mtb hypoxia rep: inactive; SARS 3CLpro inh: inactive; GFP chromophore: 26.4

How did COc1ccccc1CNc1nc(NCc2ccccc2OC)c2sccc2n1 do in these assays?
PrPC TRFRET: inactive

How did Cc1ccccc1-c1cc2c(nn1)-c1ccccc1C2=O do in these assays?
PrP UTR inh: inactive; PrPC TRFRET: inactive; RecA intein inh: 75.0; BJeLR viability: inactive; Mtb hypoxia rep: inactive; SARS 3CLpro inh: inactive; GFP chromophore: 13.1

How did COc1ccc(C2/C(=C(/O)c3ccc(C)cc3)C(=O)C(=O)N2c2ccccn2)cc1OC (stereo not given) do in these assays?
PrP UTR inh: inactive; PrPC TRFRET: inactive; RecA intein inh: inactive; BJeLR viability: inactive; Mtb hypoxia rep: inactive; SARS 3CLpro inh: inactive

What do the screens show for `COc1ccccc1OCC(=O)Nc1ccc2c(c1)C(=O)N(CC1CCCO1)C2=O` (stereo not given)?
PrP UTR inh: inactive; PrPC TRFRET: inactive; RecA intein inh: inactive; BJeLR viability: inactive; Mtb hypoxia rep: inactive; SARS 3CLpro inh: inactive

Results for O=C(CSc1ccc2ccccc2n1)c1ccc2c(c1)OCO2 ?
PrP UTR inh: inactive; PrPC TRFRET: inactive; RecA intein inh: inactive; BJeLR viability: inactive; Mtb hypoxia rep: inactive; SARS 3CLpro inh: inactive

Results for CC(=O)CC1c2ccccc2S(=O)(=O)N1C1CCCC1 (stereo not given) ?
Mtb hypoxia rep: inactive

Results for CC1=NNC(=O)C1Oc1ccccc1 (stereo not given) ?
PrP UTR inh: inactive; PrPC TRFRET: inactive; RecA intein inh: 96; BJeLR viability: inactive; Mtb hypoxia rep: inactive; SARS 3CLpro inh: inactive; GFP chromophore: 1.1

How did C/C(CC(=O)Nc1cc(C)ccn1)=N\NC(=O)c1cccc(F)c1 do in these assays?
PrP UTR inh: inactive; PrPC TRFRET: inactive; RecA intein inh: 43; BJeLR viability: inactive; SARS 3CLpro inh: inactive; GFP chromophore: 33

Results for CC1CN(C(C)CO)C(=O)Cc2cc(NS(C)(=O)=O)ccc2OC1CN(C)CC1CC1 (stereo not given) ?
Mtb hypoxia rep: inactive

What do the screens show for `O=C(OCn1ncc(Cl)c(Cl)c1=O)c1ccccc1Cl`?
PrP UTR inh: inactive; PrPC TRFRET: inactive; RecA intein inh: 89; BJeLR viability: inactive; Mtb hypoxia rep: inactive; SARS 3CLpro inh: inactive; GFP chromophore: 5.2

Assay outcomes as filed in PubChem BioAssay.
